Experimental data: PubChem BioAssay (NCATS)
Results filed as inconclusive are left out. A call without a number means that no potency is given here. Calls of active or inactive are those of the source. Calls come from the whole dose curve; as a rule, active = well fitted inhibition curve with a large enough effect; inconclusive = small, poorly fitted or top-dose-only effect; inactive = flat fitted curve, though single readings scatter.

Test: P-glycoprotein substrates identified in KB-8-5-11 adenocarcinoma cell line, qHTS therapeutic library screen (AID 1346987); note: nearly all actives have a fitted effect of over 65% in size
Details: KB-8-5-11 (P-gp overexpressing) viability, CellTiter-Glo, 72 h; series mostly up to 44.5 µM
Outline: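 Compounds are pinned in dose-response onto KB-8-5-11 cells (500 cells/well, colchicine-free medium) and left 72 h at 37 degree C. CellTiter-Glo luminescence then yields AC50 values.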

SMILES	Potency
CC(=O)c1c(C)cccc1O[C@@H]1O[C@H](CO)[C@@H](O)[C@H](O)[C@H]1O	inactive
CNC(=O)c1ccc2c(c1)CCO[C@H]2CCN1CCN(c2ccc(C(N)=O)cc2)CC1	inactive
COC(=O)C(CC1(O)c2ccccc2N2C(=O)C(C)(C)N(O)C21)n1cnc2ccccc2c1=O (centres undefined)	inactive
CC[C@H]1OC(=O)[C@H](C)C(=O)[C@H](C)[C@@H](OC2O[C@H](C)C[C@H](N(C)C)[C@H]2O)[C@@H](C)C[C@@H](C)C(=O)/C=C/[C@]1(C)O (some centres undefined)	inactive
